Screens deposited in PubChem BioAssay by National Center for Advancing Translational Sciences (NCATS).
DT40 TDP1 CPT: growth inhibition of DT40 Tdp1-/-;hTDP1 cells with camptothecin (screen for TDP1 inhibitors); 12% of 420,000 active; Potency, µM (highest dose often 46.2 µM), for inactives: at the highest dose activity change, negative = growth inhibition, most hits filed as inhibitors; chicken DT40 Tdp1-/-;hTDP1 cells + 20 nM CPT, ATP luminescence, 48 h; also: potency is read from the fitted curve at half-maximal effect; nearly all actives have a fitted effect of over 55% in size
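Cell growth measured by CellTiter-Glo luminescence after a minimum 48 h, 37 C compound exposure with 20 nM CPT in Tdp1-knockout DT40 cells stably expressing hTDP1, seeded 400/well; qHTS titration format.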
TDP1 inh: inhibitors of human tyrosyl-DNA phosphodiesterase TDP1. Q9NUW8. recombinant TDP1, AlphaScreen DNA substrate cleavage. Potency, µM (top dose mostly 130 µM), for inactives: at the top dose activity change, negative = inhibition, actives largely listed as inhibitors. 0.28% of 350,000 active; also: potency is read from the fitted curve at half-maximal effect; nearly all actives have a fitted effect of over 40% in size
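Enzyme-compound mixtures sat 15 min at room temperature, followed by a 5 min reaction with 15 nM final substrate and 10 min with AlphaScreen beads. Recombinant human Tdp1 was used at 1 nM final.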
CtBP-E1A inh: blocks the CtBP interaction with E1A; AID 651724; AlphaScreen GST-E1A/His-CtBP binding, 1536-well; active compounds read low; activity change, % (test concentration not listed); 0.49% of 340,000 active; in the data active = activity change below about -65%; inconclusive = mostly about -30% to -63%
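Steps: dispense buffer (Tris pH 8.0, NaCl 300 mM, TCEP 1 mM, BSA, Tween 20); add 5X protein mix (GST-E1A, His-CtBP, 125 nM each); pin 23 nL compound; 2 h at 37 °C, dark; add 5X beads (50 ug/mL); 1 h; read.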
DT40 TDP1 no CPT: qHTS for Inhibitors of human tyrosyl-DNA phosphodiesterase 1 (TDP1): qHTS in cells in absence of CPT. 15% of 420,000 active. DT40 Tdp1-/- hTDP1 cells, no CPT, ATP luminescence, 48 h. AID 686978, 2013. Potency, µM (series often up to 46.2 µM), for inactives: at the highest dose activity change, negative = growth inhibition, actives largely listed as inhibitors; also: potency is read from the fitted curve at half-maximal effect; nearly all actives have a fitted effect of over 55% in size
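Chicken DT40 Tdp1-/- cells stably complemented with human TDP1 were seeded at 400 cells/well with DMSO in place of 20 nM camptothecin. After compound pinning, cells grew at least 48 hr at 37 °C; viability read by CellTiter-Glo luminescence.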
IL-1B inflam inh: inflammasome signaling inhibition, IL-1 beta readout; THP-1 LPS/ATP IL-1B secretion, AlphaLISA, 16 h; active compounds read low; activity change, % at 57.5 µM; 4.7% of 360,000 active; AID 743279; in the data active = activity change below about -50%; inconclusive = mostly about -30% to -49%
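Secreted IL-1B measured by AlphaLISA bead assay after 16 h compound exposure of THP-1 cells; compounds (final up to 57.5 uM) added 1 h before LPS (250 ng/mL) and ATP (1.25 mM) stimulation; lower signal means less secretion.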
Six1-Eya2 inh: Six1/Eya2 interaction inhibition. activity change, % (concentration not given with the values). Q15475+O00167. AlphaScreen GST-Six1/His-Eya2 binding, biochemical; active compounds read low. 0.56% of 360,000 active; in the data active = activity change below about -65%; inconclusive = mostly about -30% to -63%
Target sequence (O00167 whole entry, looked up): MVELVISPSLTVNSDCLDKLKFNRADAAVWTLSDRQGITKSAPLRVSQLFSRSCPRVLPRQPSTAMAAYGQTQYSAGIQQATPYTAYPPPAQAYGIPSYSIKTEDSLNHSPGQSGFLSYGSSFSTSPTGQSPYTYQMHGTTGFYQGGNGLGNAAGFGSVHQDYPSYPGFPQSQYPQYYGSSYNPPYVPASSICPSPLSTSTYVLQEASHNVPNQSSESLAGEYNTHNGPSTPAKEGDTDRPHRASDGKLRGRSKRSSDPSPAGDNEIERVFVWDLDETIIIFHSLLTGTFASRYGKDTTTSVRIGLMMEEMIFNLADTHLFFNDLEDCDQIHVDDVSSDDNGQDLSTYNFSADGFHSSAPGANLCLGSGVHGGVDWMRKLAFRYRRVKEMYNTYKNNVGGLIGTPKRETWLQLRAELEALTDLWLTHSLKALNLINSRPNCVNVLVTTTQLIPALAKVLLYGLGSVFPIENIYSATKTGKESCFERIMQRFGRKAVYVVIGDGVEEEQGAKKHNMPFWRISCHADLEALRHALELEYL
Target sequence (Q15475 whole entry, looked up): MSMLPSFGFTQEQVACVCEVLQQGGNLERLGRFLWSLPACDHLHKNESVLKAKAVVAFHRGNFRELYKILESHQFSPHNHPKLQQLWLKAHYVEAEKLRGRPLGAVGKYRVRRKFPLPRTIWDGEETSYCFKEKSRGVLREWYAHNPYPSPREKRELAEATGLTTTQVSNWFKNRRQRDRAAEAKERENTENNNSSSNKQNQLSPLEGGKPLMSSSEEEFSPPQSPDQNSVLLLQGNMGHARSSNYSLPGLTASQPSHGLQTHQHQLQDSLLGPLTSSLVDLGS
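Compounds are tested against tagged Six1 and Eya2 proteins bridged by glutathione donor and nickel acceptor beads; after a one-hour incubation at 37 °C without light, AlphaScreen emission is recorded.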
The depositor's hits bear a star; i = inactive; ? = inconclusive; / = no result shown; [ ] = dose if it differs, or a comment. Compounds with a hit are over-represented: about 18% of the library has one in this group of screens. Unless noted, calls follow the shape of the dose curve; as a rule, active = well fitted curve in the direction sought with a large enough effect; inconclusive = small, poorly fitted or top-dose-only effect, or another doubt; inactive = no such curve, though single readings can be large; an effect the other way counts as inactive or inconclusive. % is scaled to controls: 0 for no effect and ±100 for the full control effect.

SMILES | DT40 TDP1 CPT | TDP1 inh | CtBP-E1A inh | DT40 TDP1 no CPT | IL-1B inflam inh | Six1-Eya2 inh
Cc1cc(/C=C(/C#N)C(=O)Nc2ccccc2)c(C)n1-c1cccnc1 | ? | -4% | 7 | ? | -60* | 4
CCCC[C@@H]1C[C@H]1[C@@H](NC(=O)c1cccs1)c1ccc(C(F)(F)F)cc1 | ? | / | 17 | 21µM* | -28 | 4
S=C(NC1CC1)N1CCN(C(=S)NC2CC2)CC1 | -16% | 1% | 9 | 24% | 20 | 3
COc1ccc(-c2cc(NC=O)c3ncc(-c4cccc(C(F)(F)F)c4)n3c2)c(OC)c1 | 18µM* | / | -12 | 15µM* | -27 | -12
O=C(NCC1CCCO1)c1ccccc1 (stereo unspecified) | 0% | 3% | -2 | 0% | 18 | 10
CCN1C(=O)/C(=C2\C=Cc3cc(C)ccc3N2CC)OC1=S | ? | 9% | ? | ? | 2 | ?
COc1cc(N(C)C)c(OC)cc1/C=C/c1ccnc2ccccc12 | 10µM* | / | / | 10µM* | / | /
COc1ccc2nc(C)cc(Nc3ccc(C)cc3)c2c1 | 5.8µM* | / | -4 | ? | ? | -9
Oc1[nH]c2ccccc2c1N=Nc1c(F)c(F)c(C(F)(F)F)c(F)c1F | 11% | / | 9 | -27% | -12 | 6
CCc1ccc(Nc2nnc(SCC(=O)NC(=O)CN3CCCC3=O)s2)cc1 | 0% | 18µM* | 1 | 21% | 5 | -13
C=CCc1cc(Cl)ccc1OCCn1ccnc1 | -34% | 9% | -8 | ? | -14 | -4
CC(C)CC(NS(=O)(=O)c1ccccc1S(=O)(=O)NC(CC(C)C)C(=O)O)C(=O)O (stereo unspecified) | 0% | / | / | -12% | 22 | 5
CNc1cc(F)nc(F)n1 | 18µM* | -5% | / | 16µM* | -12 | -6
COc1ccc(CNC(=O)CCc2c(C)c3cc4c(C)coc4cc3oc2=O)cc1 | ? | 5% | / | 15µM* | / | /
COc1ccc(C(CNC(=O)c2ccc(-c3cccc(C(F)(F)F)c3)o2)N2CCOCC2)cc1 (stereo unspecified) | ? | / | -20 | 21µM* | -28 | -1
O=C(Nc1ccccc1)N1CC2(CCN(C(=O)c3ccco3)CC2)C1 | 3% | / | / | -4% | / | /
CCOc1ccc(CNC(=O)c2cccc(NC(=O)N3CCSc4ncccc43)c2)cc1 | ? | 6% | / | 23µM* | / | /
CCOC(=O)c1c(N)n(-c2ccc(C)c(C)c2)c2nc3ccccc3nc12 | / | 3% | / | / | / | /
COc1ccc2sc(-c3ccc(SC)cc3)c(-c3ccc(O)cc3)c2c1 | ? | 1% | / | ? | -7 | -2
COc1ccc(C2C(C#N)=C(C)NC(C)=C2C#N)c(OC)c1 | 4% | -3% | 0 | 9% | 2 | -3
O=C(CSC1CC(=O)N(c2ccc(C(=O)O)cc2)C1=O)Nc1ccc2ccccc2c1 (stereo unspecified) | ? | -1% | / | ? | -3 | -5
Cc1ccc(NC2=C(Cl)C(=O)OC2OC(=O)c2ccco2)cc1C (stereo unspecified) | ? | 3% | 17 | ? | -87* | -1
CC(Sc1nc2ccccc2s1)C(=O)Nc1ccc2c(c1)OCO2 (stereo unspecified) | 11% | 3% | 2 | -25% | 28 | -21
Cc1ccc(NC(=O)CN2C(=O)N/C(=C/c3cccn3-c3ccc(C(=O)O)cc3)C2=O)cc1 | -4% | 0.89µM* | 12 | -2% | 0 | -74*
COc1ccccc1C(=O)N1CCCC(c2nc(SCCN3CCOCC3)ncc2C)C1 (stereo unspecified) | -10%[9.04 µM] | / | / | ? | / | /
SMILES | DT40 TDP1 CPT | TDP1 inh | CtBP-E1A inh | DT40 TDP1 no CPT | IL-1B inflam inh | Six1-Eya2 inh
Cc1sc2nc(CSCC(=O)N(CCC#N)c3ccccc3)[nH]c(=O)c2c1C | 18µM* | -1% | 7 | ? | 29 | -6
CCc1nn2c(=O)cc(COC(=O)c3cccc(NC(=O)c4ccccc4C)c3)nc2s1 | 21µM* | 1% | / | 15µM* | / | /
NC1=NC(=O)/C(=C/c2ccc(OCC(=O)O)cc2)S1 | 3% | / | 5 | 10% | 11 | 3
COc1cccc(-c2cc(NC=O)c3ncc(-c4cc(OC)c(OC)c(OC)c4)n3c2)c1 | 0.52µM* | / | ? | 0.58µM* | 106 | -15
O=c1c2c3c(sc2ncn1/N=C/c1ccccc1)CCCC3 | 5% | 2% | 5 | -9% | -20 | 10
O=C(Nc1cccc(Br)c1)c1ccc2c(c1)SC1=NS(=O)(=O)CCN12 | 23µM* | 0% | / | 29µM* | -62* | 0
C=CCN1C(=O)c2ccc(C(=O)N(C)Cc3ccc(C)o3)cc2C1=O | 10% | / | 5 | 10% | 8 | 0
O=C(NCCS(=O)(=O)NCc1ccccc1Cl)c1ccccc1 | -2% | 0%[0.505 µM] | -1 | 9% | 12 | 3
Cn1c(=O)c2sccc2n2c(CCCC(=O)Nc3ccc(Cl)cc3)nnc12 | 21µM* | 4% | / | ? | / | /
C/C(=N/Nc1ccc(C(=O)c2c(C)cc3ccccn23)cc1[N+](=O)[O-])c1ccc(O)cc1 | 18µM* | / | 0 | ? | -4 | -8
Cc1ccc(/C=C/c2nc3ccccc3[nH]2)o1 | 23µM* | 8% | 8 | 16µM* | -73* | 12
CCc1nc2c(OCC(=O)C(C)(C)C)cccn2c1N(C)C(=O)C1CC1 | -1% | / | 1 | -23% | 2 | 4
Cc1ccc(/C=C/C(=O)c2c(C)cc(C)[nH]c2=O)cc1 | 8.9µM* | 4% | 6 | 11µM* | -94* | 1
Cc1ccc(NC(=O)CCCc2nc3ccccc3c(=O)[nH]2)c(Cl)c1 | 18µM* | -1% | / | 15µM* | 4 | 2
Cc1ccc(CCNC(=O)CCCn2nc(C)c3c(C)n(-c4ccc(C)cc4)nc3c2=O)cc1 | 15µM* | -4% | -1 | ? | -4 | 4
